The list is not random: actives were taken first. Their share in the collection is about 1.6%.
gsp antagonist – antagonizes gsp, the McCune-Albright syndrome mutation. gsp-mutant cells, cAMP HTRF, 30 min. Potency, µM (titrated, usually from 76.9 µM), for inactives: at the top dose activity change, negative = inhibition, hits mostly inhibitors. hit rate 0.4% among 340,000. AID 624288; calls by dose curve; cell line not stated here;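 further: intracellular cAMP measured with PDE inhibitor Ro 20-1724 present during compound exposure; potency means the concentration at half of the fitted maximal effect; on the % scale 0 is the no-effect control and ±100 the full control effect; nearly all actives have a fitted effect of over 65% in size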
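Cells, 2000/well, grown 16–24 h in DMEM 10% FBS with 0.5 mg/ml G418, then compounds plus […] (300 uM addition stock), 30 min at 37C. cAMP read by HTRF (cAMP-d2 and anti-cAMP antibody-K in lysis buffer) after 30 min RT.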
gsp agonist – gsp mutant agonism; hit rate 0.13% among 340,000; Potency, µM (doses to about 76.9 µM), inactives show at the highest dose activation (cAMP increase), most hits filed as activators; gsp mutant cells, cAMP HTRF, 30 min; active means well fitted activation curve with a large enough effect; inconclusive means small, poorly fitted or top-dose-only effect, or another doubt; inactive means no such curve, though single readings can be large or run the other way; cell line not stated here;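 further: phosphodiesterase inhibitor Ro 20-1724 added with compounds to block cAMP breakdown; potency means the concentration at half of the fitted maximal effect; nearly all actives have a fitted effect of over 60% in size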
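Cells stably selected in G418 were plated at 2000/well, grown 16-24 hr, then given compounds in DMSO with the PDE inhibitor […] (300 uM solution added) for 30 min at 37C; cAMP was read by HTRF.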
Glioma ERSR ind – induces the endoplasmic reticulum stress response in human glioma cells | U87-MG GRP78 promoter luciferase reporter, 16 h | Potency, µM, without a hit: top-dose activation, most hits filed as activators | hit rate 0.02% among 420,000 | AID 602332; active means well fitted activation curve with a large enough effect; inconclusive means small, poorly fitted or top-dose-only effect; inactive means no such curve, though single readings can be large or run the other way; further: potency means the concentration at half of the fitted maximal effect; series mostly up to about 76 µM; % of control where 0% means no effect; nearly all actives have a fitted effect of over 35% in size
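ERSR induction read as luciferase luminescence (Bright-Glo, 10 min at room temperature) in stably transfected human U87-MG glioma cells exposed to compounds for 16 h, using GRP78 as sensor.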
KCNH2 WT inh – blocks the wildtype human KCNH2 potassium channel; Q12809; U2OS, BacMam KCNH2, thallium flux FluxOr; hits give low values; activity change, % at 1.84 µM; hit rate 0.37% among 340,000; AID 720551;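 active means maximum activity change below -70%; inconclusive means maximum activity change between -70% and -50%; inactive means maximum activity change above -50%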; further: on the % scale 0 is the no-effect control and ±100 the full control effect
Target sequence (Q12809 whole entry, looked up): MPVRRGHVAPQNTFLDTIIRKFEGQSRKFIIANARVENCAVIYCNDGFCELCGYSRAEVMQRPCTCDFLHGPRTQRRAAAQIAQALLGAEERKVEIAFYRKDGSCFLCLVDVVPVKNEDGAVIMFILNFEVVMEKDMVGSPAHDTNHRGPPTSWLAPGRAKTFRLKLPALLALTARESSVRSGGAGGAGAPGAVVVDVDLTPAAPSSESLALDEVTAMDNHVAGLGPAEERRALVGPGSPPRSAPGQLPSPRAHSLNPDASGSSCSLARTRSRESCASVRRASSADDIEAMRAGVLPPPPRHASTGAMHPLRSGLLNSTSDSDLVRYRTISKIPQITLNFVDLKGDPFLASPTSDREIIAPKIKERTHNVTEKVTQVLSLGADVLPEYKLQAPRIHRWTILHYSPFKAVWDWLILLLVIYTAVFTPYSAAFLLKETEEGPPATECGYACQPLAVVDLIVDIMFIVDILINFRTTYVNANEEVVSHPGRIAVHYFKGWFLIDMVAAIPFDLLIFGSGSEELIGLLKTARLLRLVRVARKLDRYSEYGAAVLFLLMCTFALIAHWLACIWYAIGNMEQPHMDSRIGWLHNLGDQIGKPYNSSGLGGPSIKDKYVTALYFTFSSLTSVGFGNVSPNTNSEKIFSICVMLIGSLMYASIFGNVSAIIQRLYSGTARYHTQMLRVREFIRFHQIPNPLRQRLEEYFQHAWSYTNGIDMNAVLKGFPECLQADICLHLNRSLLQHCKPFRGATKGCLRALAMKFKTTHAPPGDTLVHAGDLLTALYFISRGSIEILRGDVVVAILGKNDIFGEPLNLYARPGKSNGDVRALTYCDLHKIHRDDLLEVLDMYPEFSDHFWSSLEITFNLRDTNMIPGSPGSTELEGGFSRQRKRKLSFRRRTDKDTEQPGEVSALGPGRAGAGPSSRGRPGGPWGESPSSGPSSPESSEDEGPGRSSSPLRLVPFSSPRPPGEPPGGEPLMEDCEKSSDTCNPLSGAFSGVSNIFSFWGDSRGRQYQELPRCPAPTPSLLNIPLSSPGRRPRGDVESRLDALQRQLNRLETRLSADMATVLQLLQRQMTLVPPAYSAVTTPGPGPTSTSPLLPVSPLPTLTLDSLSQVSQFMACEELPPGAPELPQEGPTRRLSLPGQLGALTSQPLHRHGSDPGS
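U2OS cells transduced with wild-type KCNH2 virus are loaded with FluxOr dye for 45 min, and thallium flux is measured in kinetic reads before and after stimulation buffer. Rate constants are normalized to DMSO controls.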
Akt phos inh – blocks phosphorylation of Akt; hit rate 0.32% among 360,000; AID 651550; Neuro2A IGF-stimulated pAkt S473 HTRF, 20 min; hits give low values; activity change, % for hits at 50 µM; in the data active means activity change below about -80%; inconclusive means mostly about -51% to -80%; further: on the % scale 0 is the no-effect control and ±100 the full control effect
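Single-point screen (50 µM final compound) in Neuro2A cells stimulated 20 min with 6 nM IGF at 37 deg C. After lysis, Ser473-phosphorylated Akt read by HTRF (ex 330 nm, em 615/665 nm) as the 665/615 ratio.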
KCNH2 3.1 block – inhibitors of human KCNH2 3.1 potassium channel isoform; U2OS KCNH2 3.1, thallium flux FluxOr; hits give low values; activity change, % (tested at about 1.8 µM); hit rate 0.95% among 340,000;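 active means maximum activity change below -70%; inconclusive means maximum activity change from -70% to -50%; inactive means maximum activity change above -50%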;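 further: thallium influx rate constant from kinetic fluorescence after stimulation buffer; on the % scale 0 is the no-effect control and ±100 the full control effect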
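U2OS cells transduced with KCNH2 3.1 mutant virus (1.77 x 10^8 /mL, 4 h), plated overnight at 37 C, loaded 45 min with FluxOr dye plus Red40 quencher. Thallium flux rate constant from kinetic reads after stimulation buffer, normalised to controls.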
* marks the source's active call; other numbers are inactive results; [ ] = remark or other dose.

For O=C(Nc1ccc(N2CCCCC2)cc1)c1ccc(F)cc1F the results were gsp antagonist 4%, gsp agonist -2%[15.4 µM], Glioma ERSR ind -8%, KCNH2 WT inh -4, Akt phos inh inactive and KCNH2 3.1 block -31.
Screening COC(=O)C1=C(C)N(c2ccccc2)/C(=C/c2ccco2)C1=O returned gsp antagonist -7%, gsp agonist -9%[15.4 µM], Glioma ERSR ind 2%, KCNH2 WT inh -3, Akt phos inh inactive and KCNH2 3.1 block -73*.
Screening O=C(N/N=C/c1cccnc1)c1ccc([N+](=O)[O-])cc1Cl returned gsp antagonist 9%, gsp agonist -3%, Glioma ERSR ind -2%, KCNH2 WT inh 2, Akt phos inh -83%* and KCNH2 3.1 block 2.
`CCOC(=O)c1ccc(Oc2nc(N(C)C)nc(N3CCOCC3)n2)cc1` gave gsp antagonist 50µM*, gsp agonist 27%, Glioma ERSR ind -2%, Akt phos inh inactive and KCNH2 3.1 block 0.
`Cc1ccc(Nc2nc3ccc(Cl)cc3n3cnnc23)cc1F` gave gsp antagonist -1%, gsp agonist -9%[15.4 µM], Glioma ERSR ind -2%, KCNH2 WT inh -127*, Akt phos inh inactive and KCNH2 3.1 block -1.
For COc1ccc(C(=O)Sc2ccc(Cl)cc2)cc1OC the results were gsp antagonist 1%[15.4 µM], gsp agonist 16%, Glioma ERSR ind -2%, KCNH2 WT inh 0, Akt phos inh -127%* and KCNH2 3.1 block -5.
`Cc1sc2nc(COC(=O)c3cccc(OC(F)F)c3)[nH]c(=O)c2c1C` gave gsp antagonist 2%, gsp agonist 3%[15.4 µM], Glioma ERSR ind -2%, KCNH2 WT inh -92*, Akt phos inh inactive and KCNH2 3.1 block -4.
Screening Cc1ccc(/C=N/n2c(-c3ccccc3)csc2=S)cc1 returned Glioma ERSR ind -2%.
Screening COc1ccccc1N(CC(=O)N/N=C/c1ccc(OCC(=O)NCc2ccco2)cc1)S(=O)(=O)c1ccc(C)cc1 returned gsp antagonist -15%, gsp agonist 6%, Glioma ERSR ind -3%, KCNH2 WT inh -2, Akt phos inh inactive and KCNH2 3.1 block -23.
CCOC(=O)c1oc2ccc(S(=O)(=O)n3nc(-c4ccccc4)cc3N)cc2c1C was read as gsp antagonist 7.9µM*, gsp agonist -34%, Glioma ERSR ind -5%, KCNH2 WT inh -4, Akt phos inh inactive and KCNH2 3.1 block -40.
For O=C(NCc1cc([N+](=O)[O-])ccc1O)c1cc(-c2ccncc2)nc2ccccc12 the results were gsp antagonist 40µM*, gsp agonist inconclusive, Glioma ERSR ind -4%, KCNH2 WT inh -5, Akt phos inh inactive and KCNH2 3.1 block -3.
Screening CCCCCCC[n+]1ccc(/C=C/c2c(C)[nH]c3ccccc23)c2ccccc21 returned Glioma ERSR ind -12%.
Screening CCOCCCNc1ncnc2c1[nH]c1ccccc12 returned gsp antagonist -22%, gsp agonist 28%, Glioma ERSR ind 6%, KCNH2 WT inh 14 and KCNH2 3.1 block 8.
For O=C(c1ccc2c(c1)OCO2)N1CCCN(C(=O)c2ccc3c(c2)OCO3)CC1 the results were gsp antagonist 3%, gsp agonist -12%, Glioma ERSR ind 2%, KCNH2 WT inh 4, Akt phos inh inactive and KCNH2 3.1 block 4.
For COC(=O)C1CCCCN1Cc1ccc2c(c1)CN(Cc1cnn(-c3ccccc3)c1)CCO2 (stereo not given) the results were Glioma ERSR ind -8%.
Screening COc1ccc(COc2ccccc2C(=O)NCc2ccccc2)cc1F returned gsp antagonist 28µM*, gsp agonist -29%, Glioma ERSR ind 1%, KCNH2 WT inh 3, Akt phos inh inactive and KCNH2 3.1 block -5.
For CCOC(=O)CSc1nnc(Cc2ccccc2)n1-c1ccc(C)cc1 the results were gsp antagonist -19%, gsp agonist 21%, Glioma ERSR ind -4%, KCNH2 WT inh 1, Akt phos inh inactive and KCNH2 3.1 block 2.
For NC[C@@H]1O[C@@H](O[C@H]2[C@@H](O)[C@H](O[C@@H]3[C@@H](O)[C@@H](N)C[C@H](N)[C@H]3O[C@H]3O[C@H](CN)[C@@H](O)[C@@H](O)[C@H]3N)O[C@H]2CO)[C@H](N)[C@@H](O)[C@@H]1O the results were Glioma ERSR ind -3%.
`Cc1cc(C(=O)Nc2cccc(-c3nc(CNC(=O)c4ccc[n+]([O-])c4)c(C)o3)c2)c(C)o1` gave Glioma ERSR ind -3%.
Screening CN(C)c1ccc(/C=C2\C=Cc3ccccc32)c(F)c1 returned Glioma ERSR ind -2%.
`COc1cc(C(=O)NC(=S)Nc2ccc(Cc3ccncc3)cc2)cc(OC)c1OC` gave gsp antagonist 32µM*, gsp agonist -71%, Glioma ERSR ind 0%, KCNH2 WT inh -4, Akt phos inh inactive and KCNH2 3.1 block 4.
For Cc1c(C(=O)NCc2ccccc2Cl)sc2ncnc(NCC3CCCO3)c12 (stereo not given) the results were Glioma ERSR ind -7%.
For Cc1cc(C)cc(NC(=O)COC(=O)CCCC2=NS(=O)(=O)c3ccccc3N2)c1 the results were gsp antagonist 0%, gsp agonist 6%, Glioma ERSR ind -3%, KCNH2 WT inh -110*, Akt phos inh inactive and KCNH2 3.1 block 1.
COc1ccc(-c2cc(C3CCN(Cc4cccc(C(F)(F)F)c4)CC3)[nH]n2)cc1 was read as gsp antagonist 6%, gsp agonist 52%, Glioma ERSR ind 1%, KCNH2 WT inh 47 and Akt phos inh inactive.
Screening Cc1cnc(NC(=O)c2ccc3c(c2)C(=O)N(Cc2ccco2)C3=O)s1 returned gsp antagonist -8%, gsp agonist -4%, Glioma ERSR ind -4%, KCNH2 WT inh 11, Akt phos inh -120%* and KCNH2 3.1 block -38.
`Cc1nn(-c2ccccc2)c(C)c1/C=N/n1cnnc1` gave gsp agonist -6%[15.4 µM], Glioma ERSR ind -3%, KCNH2 WT inh -3, Akt phos inh inactive and KCNH2 3.1 block -2.
COc1ccc(C(=O)NCc2nnc(SC)n2-c2ccccc2C)c(OC)c1OC was read as Glioma ERSR ind -5%.

Source: PubChem (National Center for Advancing Translational Sciences (NCATS))
